In the library only some 2.2% were active in any assay of this set; here they are far more common.
EWS-Fli inh: EWS/Fli transcriptional activity inhibition; A673 NR0B1-luciferase reporter, viability-normalised; inhibition, % at 12.6 µM; 0.67% of 350,000 active; AID 651661;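 active = mean inhibition of at least 50% after viability correction, with every replicate also passing that limit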;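 note: firefly luciferase signal divided by Alamar Blue viability fluorescence both relative to DMSO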
MITF TRPM1 inh: inhibitors of MITF-driven TRPM1 promoter in melanoma cells; SK-MEL-5 TRPM1 promoter luciferase, 24 h; inhibition, % at 12.5 µM; 0.83% of 330,000 active;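 active = mean inhibition across replicates of 60% or more, whatever share of single replicates reaches that level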
Shn3 3UTR inh: reduces Shn3 3'UTR luciferase signal in osteoblasts; Clone20 osteoblast Shn3 3'UTR firefly luciferase, 24 h; 0.52% of 360,000 active; inhibition, % at 12.5 µM;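 active = mean inhibition of at least 75% with every replicate also reaching 75%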;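 note: 0% = median of neutral control wells and 100% = pilot-screen positive control compound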
PAX8 inh HTS: inhibitors of PAX8 transcriptional activity in RMG-I cells; RMG-I TPO-luciferase reporter, SteadyGlo, 24 h; inhibition, % at 12.6 µM; 1.2% of 360,000 active;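 active = mean replicate inhibition at least 60% with every replicate also reaching 60%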;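 note: luciferase light reporting Pax8 driven TPO promoter activity; plate controls were median of neutral control wells for no effect and mitoxantrone controls for full effect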
LMP1 NFkB inh: reduces LMP1-driven NF-kappaB luciferase signal; LMP1-induced NF-kappaB luciferase reporter cells, luminescence; inhibition, % at 12.5 µM; 0.69% of 350,000 active; in the data active = inhibition above about 41%;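 note: 0% = neutral control wells and 100% = reference inhibitor control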
LGR2 inh: inhibitors of bursicon-induced Drosophila LGR2 receptor cAMP signaling. HEK293 LGR2, CRE-luciferase, bursicon-stimulated, 4 h. inhibition, % at 9.99 µM. 0.35% of 380,000 active;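 active = drop in luminescence signal, shown as inhibition above about 50% in the replicate tests, limit read from the data, passing the limit was not always enough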;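 note: agonist challenge used bursicon conditioned medium at about half maximal strength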
Active calls of the source: *; ? = inconclusive; nt = no result shown; ! = not active in a repeat.

SMILES	EWS-Fli inh	MITF TRPM1 inh	Shn3 3UTR inh	PAX8 inh HTS	LMP1 NFkB inh	LGR2 inh
COCC(=O)N1[C@@H]2CN(C(=O)NC(C)C)c3ccccc3[C@@H]2[C@@H]1CO	-3.9	nt	nt	-10.9	nt	7.1
Cc1ccc(S(=O)(=O)N(C)C[C@@H]2OCCCC[C@@H](C)Oc3ccc(NS(=O)(=O)c4ccc(Cl)cc4)cc3C(=O)N([C@H](C)CO)C[C@@H]2C)cc1	4.2	nt	nt	6.2	nt	0.2
COc1ccc2c3c(n(C)c2c1)[C@@H](CO)N(S(C)(=O)=O)CC31CN(C(=O)c2ccccn2)C1	2.8	nt	nt	6.2	nt	-9.8
CC1CCN(c2ccc(-c3cccs3)nn2)CC1	88.9*	79.3*	54.9	84.5*	57.2*	74.8*
O=C1CNC[C@H]2[C@H](c3ccc(C#CC4CCCC4)cc3)[C@H](CO)N12	11.7	nt	nt	-13.9	nt	22.7
C[n+]1c2cc(N)ccc2cc2ccc(N)cc21	61.7*	63.9*	?	66.2*!	71.7*!	0.3
Nc1ccc(S(=O)(=O)Nc2cnc3c(Cl)cccc3n2)cc1	-3.6	-3.4	-60.8	80.1*	-97.4	-27.4
CCOC(=O)CSC1=N/C(=C\c2cccnc2)C(=O)N1c1ccc(OC)cc1	nt	3.4	-9.0	1.3	56.2*	3.6
CC(NC(=O)Nc1nnc(C(F)(F)F)s1)(C(F)(F)F)C(F)(F)F	nt	26.4	61.5	nt	43.5*	nt
CO[C@H]1CN(C)C(=O)c2ccc(NC(=O)C3CCOCC3)cc2OC[C@@H](C)N(Cc2cccnc2)C[C@@H]1C	3.1	nt	nt	14.2	nt	3.1
CC1CCc2nc(N)c(C#N)c(-c3cccnc3)c2C1 (configuration not stated)	3.4	4.0	20.6	-61.8	58.6*	26.8
c1ccc(-c2nc3ccccc3[nH]2)nc1	-14.7	-65.4	-61.0	-73.3	-8.9	-30.5
N#C[C@H]1[C@H](c2ccc(C#CC3CCCC3)cc2)[C@H](CO)N1C(=O)Nc1ccc(F)cc1	26.9	nt	nt	55.0	nt	1.6
CCc1ccc(-c2cc(C(=O)Nn3cnnc3)c3ccccc3n2)cc1	77.6*	65.6*	15.3	nt	76.8*	8.0
COc1cc(OC)cc(C(=O)NCC(=O)OCC(=O)c2cc(C)n(Cc3ccco3)c2C)c1	1.8	15.2	-80.6	91.7*	-4.7	-7.1
Cc1cc(=O)[nH]c2ccccc12	nt	6.4	5.2	nt	-4.2	nt
N#C[C@H]1[C@@H](c2ccc(-c3cccc(F)c3)cc2)[C@@H](CO)N1C(=O)NC1CCCCC1	nt	nt	nt	68.3*	nt	32.6
O=C1C(C2=NC(c3ccccn3)C3C(=O)N(c4ccc(OC(F)(F)F)cc4)C(=O)C23)=C(O)c2ccccc21 (configuration not stated)	17.1	75.0*	77.4	-9.2	-14.3	-3.0
C[C@@H]1CCCCO[C@@H](CN(C)Cc2ccc(Cl)c(Cl)c2)[C@H](C)CN([C@@H](C)CO)C(=O)c2cc(NS(=O)(=O)c3ccccc3)ccc2O1	9.8	nt	nt	94.6*	nt	10.3
CN(C)CCCNC(=O)C[C@H]1CC[C@@H]2[C@H](COc3ccc(NC(=O)C4CCC4)cc3C(=O)N2C)O1	-6.2	nt	nt	1.9	nt	-4.7
CCN1/C(=C/c2ccc3cc(C)ccc3[n+]2CC)Sc2ccccc21	48.5	101.3*	84.4	93.3*	-6.3	27.3
COc1ccc2c3c([nH]c2c1)[C@@H](CO)N(C)CC31CN(C(=O)c2ccccn2)C1	3.0	nt	nt	nt	nt	-9.2
COc1ccc2ccccc2c1/C=N/NC(=O)c1ccc(C)nc1	-10.7	-1.1	-7.5	1.3	10.0	-12.3
C[C@@H]1CN([C@@H](C)CO)C(=O)c2cccc(NC(=O)c3cnccn3)c2O[C@@H]1CN(C)S(=O)(=O)c1cn(C)cn1	-3.6	nt	nt	nt	nt	4.8
O=C1O/C(=C/c2ccccc2)c2ccccc21	8.3	-60.0	-43.3	-34.3	6.2	-14.6
SMILES	EWS-Fli inh	MITF TRPM1 inh	Shn3 3UTR inh	PAX8 inh HTS	LMP1 NFkB inh	LGR2 inh
CN(C)C(=O)c1ccc(-c2ccc([C@H]3[C@@H](CO)N4CCCCN(C(=O)C5CCCC5)C[C@H]34)cc2)cc1	9.5	nt	nt	14.1	nt	nt
CC(=O)N1[C@H](CO)[C@@H](c2ccccc2)C12CN(C(=O)c1cnccn1)C2	-8.9	nt	nt	nt	nt	2.5
O=S1(=O)c2ccc(Br)cc2N2CCC[C@@H]2CN1Cc1ccccc1	51.8*	18.5	7.4	20.8	12.4	-1.6
CCCCCCC[C@@H](C/C=C/CCC(=O)N(C)C/C(=C/Cl)C/C(=C\C(=O)N1C[C@H](O)CC1=O)OC)OC	15.7	11.3	60.6	27.6	-11.8	11.7
COc1cccc(NC(=O)N[C@H]2C=C[C@@H](CC(=O)N3CCOCC3)O[C@@H]2CO)c1	-3.7	nt	nt	6.3	nt	-34.0
COc1cccc(C(=O)Nc2ccc3c(cc2=O)[C@@H](NC(C)=O)CCc2cc(OC)c(OC)c(OC)c2-3)c1	nt	62.1*	16.4	nt	36.4	nt
S=C(Nc1ccccc1)Nc1ccc(OCc2ccc(Cl)cc2Cl)cc1	nt	82.4*	84.9*	nt	77.0*	nt
COc1cc2c(oc(=O)c3cc(C)cc(OC)c32)c2c(C3OC(C)C(O)C(C)(O)C3O)ccc(O)c12 (configuration not stated)	37.1	65.1*	8.6	nt	77.6*	17.3
CC(C)CC(=O)Nc1cccc(-c2csc(-c3ccccc3)n2)c1	nt	-12.1	-10.8	nt	66.6*	nt
C[C@@H]1CCCCO[C@H](CN(C)Cc2ccc(C(F)(F)F)cc2)[C@H](C)CN([C@H](C)CO)C(=O)c2cc(NS(=O)(=O)c3cccs3)ccc2O1	18.7	nt	nt	99.3*	nt	4.2
O=C(Nc1ccc2c(c1)[C@@H]1C[C@@H](CC(=O)N3CCOCC3)O[C@@H](CO)[C@@H]1O2)C1CCC1	2.7	nt	nt	0.6	nt	-27.6
COc1ccc(CNc2nc3c(c(=O)n(Cc4ccc(Br)cc4)c(=O)n3C)n2C)cc1	nt	23.7	34.0	84.4*	26.8	nt
COc1cccc(C(=O)Nc2ccc(F)cc2F)c1	nt	-28.7	-100.5	-142.0	-20.9	nt
CCN(CC)CCCN=Cc1c(O)n(-c2c(C)cccc2C)c(=O)c2ccccc12	11.3	nt	-10.8	-4.5	nt	11.4
COCC(=O)N(C)C[C@@H]1Oc2cc(-c3ccccc3F)ccc2S(=O)(=O)N([C@H](C)CO)C[C@@H]1C	-1.7	nt	nt	-4.0	nt	25.6

Screens: PubChem, Broad Institute
